# Assay results as given in PubChem BioAssay (Tox21).
# Values joined by “and” are separate entries in the source; they are usually repeats but may differ in a detail not shown here. Identical values can stand only once. Some structures have more than one record in an assay (separate samples or runs), and their calls can disagree. Active and inactive are the calls of the source. Where a call stands in place of a potency, no number is given. Calls come from the whole dose curve; as a rule, active = well fitted activation curve with a large enough effect in the repeat runs; inconclusive = weak or mixed curves; inactive = flat fitted curve, though single readings scatter.
# Test: Caspase-3/7 induction in CHO-K1 cells by small molecules, qHTS assay (AID 1346980); note: nearly all actives have a fitted effect of over 15% in size
# Settings: CHO-K1 caspase-3/7 induction, Caspase-Glo luminescence, 17 h; series mostly up to 92.4 µM
# Excerpt: National Center for Advancing Translational Sciences [NCATS]
# NIH Chemical Genomics Center [NCGC]
# U.S. Environmental Protection Agency [EPA]
# National Institutes of Environmental Health Sciences [NIEHS]
# National Toxicology Program [NTP]
# Apoptosis is a process of programmed cell death and plays a central role in the development of multicellular organisms. It is a highly regulated process and induces cell death by activating caspases, which are the members of cysteine aspartic acid-specific protease (caspase) family. Caspases involved in apoptosis are classified by their mechanism of action as initiator caspases (caspase-2, -8, -9 and -10) and executioner caspases (caspase-3, -6, and -7). Inhibition of apoptosis results in number of cancers, autoimmune diseases, inflammatory diseases and viral infection. To identify small molecule compounds that induce apoptosis, a homogeneous, luminescent Caspase-Glo 3/7 assay was used. Wild type CHO-K1 cells were used to screen Tox21 libraries for identifying caspase-3/7 activity inducers.
# CHO-K1 cells were dispensed at 1,500 per well in 5uL of culture medium into white solid bottom 1536-well plates (Corning Life Sciences, Corning, NY) using a Multidrop Combi (Thermo Scientific, Waltham, MA) dispenser. The assay plates were incubated at 37 C and 5% CO2 for 5hr, and then 23nL of compounds dissolved in DMSO and positive control were transferred using a Pintool station (Wako, San Diego, CA). The assay plates were incubated at 37C and 5% CO2 for 17hr. For caspase-3/7 activity read, 4uL of Caspase-Glo 3/7 reagent (Promega Corporation, Madison, WI) was added to each well of the assay plates using Flying Reagent Dispenser (FRD, Aurora Discovery, San Diego, CA) and incubated the assay plates at room temperature for 30min. The luminescence signal was quantified using a ViewLux plate reader (Perkin Elmer, Shelton, CT).
# Potency is the fitted concentration of half-maximal effect.
row,Structure (SMILES),Potency
1,C1CS1,inactive
2,O=C(O)COc1cc(Cl)c(Cl)cc1Cl,inactive
3,CCCC[P+](CC)(CCCC)CCCC (tested in a mixture with another compound),inactive
4,Cc1cccc(C)c1NC1=NCCCS1,inactive
5,OCC1CO1 (stereo not given),inactive
6,CN1C[C@H](C(=O)N[C@]2(C)O[C@@]3(O)[C@@H]4CCCN4C(=O)[C@H](Cc4ccccc4)N3C2=O)C=C2c3cccc4[nH]cc(c34)C[C@H]21,inactive
7,O=C(NC(=O)c1cc(F)c(F)cc1Cl)Nc1cc(F)ccc1N1CCC(C(=O)O)CC1,inactive
8,CN[C@@H](C)[C@H](O)c1ccccc1,inactive
9,NNCCO,inactive
10,NCCc1cc(O)c(O)cc1O,inactive
11,C=CC(C)(CCC=C(C)C)OC(=O)c1ccccc1N (stereo not given),inactive
12,Nc1ccccc1C(=O)OCC(O)CO (stereo not given),inactive
13,Nc1cc(Cl)cc(C(=O)O)c1Cl,inactive
14,CN(C)c1ccc(N=O)cc1,inactive
15,O=C(N/N=C/c1ccc([N+](=O)[O-])o1)c1cc([N+](=O)[O-])cc([N+](=O)[O-])c1O,inactive
16,CCCBr,inactive
17,Clc1ccccc1,inactive
18,O=S(=O)(Cl)Cl,inactive
19,CCOC(=O)c1cncn1C(C)c1ccccc1 (stereo not given),inactive
20,NC(=S)c1c(Cl)cccc1Cl,inactive

row,Structure (SMILES),Potency
1,C=CC(=O)OCC,inactive
2,CCOC(=O)NC(O)C(Cl)(Cl)Cl (stereo not given),inactive
3,c1ccc2c(c1)sc1ccccc12,inactive
4,C=CC(=O)NC(C)(C)CC(C)=O,inactive
5,SCc1ccccc1,inactive
6,OCCSSCCO,inactive
7,Nc1ccccc1C(=O)OCCc1ccccc1,inactive
8,CC(C)(C)c1ccc(CCOc2ncnc3ccccc23)cc1,inactive
9,CC(C)CCCCCCCOC(=O)c1ccccc1C(=O)OCCCCCCCC(C)C,inactive
10,CCC(C)(C)c1ccc(O)c(C(C)(C)CC)c1,inactive and 17.2 µM (active)
11,O=C(O)CCCOc1ccc(Cl)cc1Cl,inactive
12,C1CCNCC1,inactive
13,CC(C)c1ccc(NC(=O)N(C)C)cc1,inactive
14,Nc1ccc2c(c1)Cc1ccccc1-2,inactive
15,CCCCCCCCP(=O)(O)O,inactive
16,O=CC=O,inactive
17,CCCN(CCOc1c(Cl)cc(Cl)cc1Cl)C(=O)n1ccnc1,inactive
18,[Cl-].[Cl-].[Hg+2],inactive
19,CCOP(=S)(S)OCC,inactive
20,C=C(C)C(=O)OCCCCOC(=O)C(=C)C,inactive
